Bioassay records: PubChem BioAssay, several laboratories
Only some compounds are listed: those with a hit (about 2.3% of all), similar ones and a draw of the others.
H9c2 protect: modulators protecting cardiomyocytes from myocardial damage; protection from H2O2 cell death, % at 20 µM; AID 588492; actives 0.63% (n = 360,000); H9c2 cardiomyocytes, H2O2 injury protection, ATPLite, 2 h;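 active = compounds giving at least 50% protection of heart cells from peroxide-induced death in the single-dose screen, raw or plate-pattern-corrected value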
Calpain2 inh: blocks pig calpain II enzyme activity; purified calpain II, fluorogenic peptide substrate, 30 min; actives 0.37% (n = 220,000); AID 1236; inhibition, % at 16 µM;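 active = inhibition above about 50%, limit read from the data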
FAS-TE inh: FAS thioesterase (human) inhibition; actives 0.67% (n = 360,000); AID 602261; inhibition, % at 15 µM; recombinant FAS-TE, OMFH fluorogenic substrate, fluorescence endpoint;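 active = compounds whose normalised, plate-corrected inhibition of enzyme fluorescence in the single-dose primary screen is 50% or more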
H9c2 TAG inh: reduces triacylglycerol accumulation in H9c2 cells; inhibition, % at 12.5 µM; AID 651582; actives 0.66% (n = 230,000); Nile Red lipid (TAG) fluorescence; cells loaded with 200 µM oleic acid;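 active = pattern-corrected inhibition of lipid staining of at least 50% with the nuclear-stain viability signal not falling by more than 50%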
aDG glyco up: alpha-DG glycosylation activation. actives 0.22% (n = 360,000). Pro5-aDG cells, alpha-DG glycosylation AlphaScreen (IIH6); 0% Pro5, 100% B10-LARGE cell signal. activation, % at 10 µM;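 active = activation of at least 8% versus controls, or a plate z-score of at least 8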;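 note: Pro5 are CHO cells carrying HIG-tagged alpha-DG that lacks glycosylation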
MIN6 prolif: inducers of beta-cell replication in MIN6 cells; MIN6 cells proliferation, ATPlite luminescence, 48 h; cells starved in 0.2% serum; 100% = growth in 10% serum; proliferation, % at 10 µM; actives 0.29% (n = 330,000); AID 2380;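 active = compounds whose signal lies at least 3.5 SD above the mean of all wells on their plate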
FAS-TE inh conf: FAS thioesterase (human) inhibition, confirmation. shares compounds with FAS-TE inh. recombinant FAS-TE, OMFH fluorogenic substrate, fluorescence. inhibition, % at 15 µM. actives 45% (n = 2,300);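 active = compounds inhibiting the enzyme by at least 50% at 15 µM in any one of the replicates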
A number is an active result; 0 = inactive; - = not tested or not shown.

SMILES	H9c2 protect	Calpain2 inh	FAS-TE inh	H9c2 TAG inh	aDG glyco up	MIN6 prolif	FAS-TE inh conf
COc1cc(OC)cc(C(=O)Nc2cccc(C(C)=O)c2)c1	0	0	0	-	0	0	-
Cc1cc(C)c(C)c(S(=O)(=O)ON2C(=O)c3ccccc3C2=O)c1C	0	0	90.4	-	0	0	94.9
Cc1ccc(S(=O)(=O)Nc2cccc(-c3ccc(N4CCCCCC4)nn3)c2)cc1	0	-	59	-	0	0	52
Cn1cnnc1Sc1cc(N2CCN(S(=O)(=O)c3ccc(Cl)c(Cl)c3)CC2)ccc1[N+](=O)[O-]	0	0	0	0	0	0	-
Cc1ccccc1NS(=O)(=O)c1cc2c3c(c1)CC(=O)N3CCC2	0	-	0	-	0	0	-
O=C(/C=C/c1cccc([N+](=O)[O-])c1)NCCSCc1ccc(Cl)cc1Cl	0	0	59	0	0	0	58
O=C(CCSc1ccccc1)NC1CCCCCC1	0	0	0	0	0	0	-
Cc1c(C(=O)N2CCc3ccccc3C2)oc2ccc(S(=O)(=O)N3CC(C)CC(C)C3)cc12 (centres undefined)	0	0	52	0	0	0	0
O=C(c1nn2c(C(F)(F)F)cc(-c3cccs3)nc2c1Cl)N1CCCc2ccccc21	0	0	68	-	0	0	0
Cc1ccc(-c2nnc(COC(=O)c3cc(=O)[nH]c4ccccc34)o2)cc1	0	-	66	0	0	0	49
Cc1cc(C(=O)COC(=O)c2ccc(N)c([N+](=O)[O-])c2)c(C)n1-c1ccc2c(c1)OCO2	0	0	63.1	-	0	0	0
O=C(O)c1ccc(NC(=O)c2cccc(S(=O)(=O)Nc3ccc(C(=O)O)cc3)c2)cc1	0	-	0	0	0	0	-
O=[N+]([O-])c1ccc(N2CCN(S(=O)(=O)c3ccc4ccccc4c3)CC2)cc1NCC1CCCO1 (centres undefined)	0	0	51	0	0	0	0
O=C(NC(c1ccc(F)cc1)c1ccc2ccccc2n1)C1CCN(Cc2cccc(C(F)(F)F)c2)CC1 (centres undefined)	0	-	0	0	0	-	-
O=C(COC(=O)c1cc([N+](=O)[O-])ccc1N1CCOCC1)NCc1ccc(Cl)cc1Cl	0	-	93	0	0	0	93
C=C(C(=O)c1ccccc1)C(c1ccccc1)C(C)C(=O)c1ccccc1 (centres undefined)	0	0	0	0	0	0	-
Cc1ccc(C(NC(=O)/C=C\c2ccc3c(c2)OCO3)C(=O)Nc2ccc3c(c2)OCO3)cc1 (centres undefined)	0	0	55.3	-	0	0	0
NC(=O)[C@H]1CC2(CC(c3cccc(NC(=O)COc4ccc(Cl)cc4)c3)=NO2)CN1C(=O)C(c1ccccc1)c1ccccc1 (some centres undefined)	0	0	73	0	0	0	0
CC(C)CNC(=O)C1(C)CCCN1Cc1ccc(OC(F)(F)F)cc1 (centres undefined)	0	-	0	0	0	-	-
CCCCCC(=O)Nc1cccc(S(=O)(=O)NC2=NCCC2)c1	0	-	0	0	0	0	-
CCOc1cc(CNS(=O)(=O)c2ccc3c(c2)CC(=O)N3C)cc(OCC)c1OCC	0	-	0	-	0	0	-
COc1ccc(-c2cc(=O)oc3c(C)c(OC(C)C(=O)Nc4ccc(CN5CCOCC5)cc4)ccc23)cc1 (centres undefined)	0	-	0	-	0	0	-
CC1=C(C(=O)OCC(C)C)[C@]23C(=O)c4ccccc4[C@@]2(O1)OC(N)=C3C#N	0	0	0	0	0	0	-
CSCC[C@H](NC(=O)c1ccc(Cl)c([N+](=O)[O-])c1)c1nc2ccccc2[nH]1	0	0	59	-	0	0	64
Cc1nnc(SCC(=O)N2CCN(c3cccc(Cl)c3)CC2)n1C1CC1	0	-	0	0	0	0	-
COc1cc(C(=O)NC(=S)Nc2ccc3ccccc3c2)cc(OC)c1OC	0	-	0	0	0	-	-
CCc1cc(/C(Cc2ccc3ccccc3n2)=N\O)c(O)cc1O	0	0	0	0	0	0	-
